We go through 19 sequences from the OligoGym collection.
Also: reference of the scale not given here.

One assay deals with PALB2. Put plainly: pooled miR-30 sensor sort-seq; sequence = guide strand. Particulars: shRNA.
Consider TTCCTGTGTATCTTCTACCAGG, for which the sensor-assay potency score (higher = more potent) is -0.953.

Sequence TTAGGAATGTATCAACACCTTT came in with a sensor-assay potency score (higher = more potent) of -0.84.

TAAATTTTTACTTGCATCCTTA: the sensor-assay potency score (higher = more potent) stood at 0.122.

In turn, TTGTTCTAACATAATATTCTGC had a sensor-assay potency score (higher = more potent) of -0.275.

TAACATAATATTCTGCAGGAAA returned a sensor-assay potency score (higher = more potent) of -1.13.

Turning to TTTGCTACTGATTTCTTCCTGT, the sensor-assay potency score (higher = more potent) is 0.661.

TATAGCTTTATTTACAAGGAGG: the sensor-assay potency score (higher = more potent) is -1.15.

Sequence TACAGCATCACACCCACGCTGA came in with a sensor-assay potency score (higher = more potent) of -0.615.

TTTGTATAGGTAATCCTCCTGG showed a sensor-assay potency score (higher = more potent) of 0.029.

The sequence TTCTTGAACTTGGTTGTCCTGT yielded a sensor-assay potency score (higher = more potent) of 0.276.

Regarding TTGAATAAATAATTTTTCGTGC, the sensor-assay potency score (higher = more potent) was -0.674.

TACATGGCTCTTTACAACCGGC yielded a sensor-assay potency score (higher = more potent) of -0.961.

Another assay has as its target PALM2-AKAP2. The description is as above. To be noted: shRNA.
TTGAACAGGAGAAGACACCTGA returned a sensor-assay potency score (higher = more potent) of 1.01.

On to TTCTAATGCAGTATTGTTCTTT, for which the sensor-assay potency score (higher = more potent) was determined as 0.398.

The sequence TTGAATGGCATTCTGCACCAGG displayed a sensor-assay potency score (higher = more potent) of -0.555.

In turn, TTGTCAATCATGCTTGCGCGTT yielded a sensor-assay potency score (higher = more potent) of -1.12.

The sequence TTTCTCATGCTCGTCATCCTCA returned a sensor-assay potency score (higher = more potent) of 0.127.

As to TTGACAGATCTTGAGAACTGAT, the sensor-assay potency score (higher = more potent) is -0.51.

In turn, TTGTTCTTTCTCATGCTCGTCA registered a sensor-assay potency score (higher = more potent) of 0.379.
